Experimental data: the supplement of paper PMC10849652
Targets with a hit are over-represented here; the source holds about 8,800 in all. About 0.5% of all pairs of compound and target were hits.

Columns and labels:
Experiment in all cases: log2 fold change, soluble protein after heating vs DMSO (PISA); higher = thermal stabilisation; K562 lysate, 10 uM; active = over 0.2 and 3.5 SD of the protein, either way, in both replicates (recomputed)
erlotinib = compound: C#Cc1cccc(Nc2ncnc3cc(OCCOC)c(OCCOC)cc23)c1 [erlotinib]
How it was run: (§1)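 Values give the log-two fold change in thermal stability against solvent controls, from duplicates. Crude K562 extract at 1 mg/mL protein, made by dounce homogenisation in PBS pH 7.4 with 1 mM MgCl2, was treated with 10 μM compound for 30 min. After 3 min heating across 48°C-58°C, aliquots were pooled, adjusted to 0.5% NP-40 at 4°C and centrifuged at 21,000xg for 90 min. The supernatant was measured by TMTpro 16plex LC-MS/MS with channel sums equalised.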

[1] = compound: C/C(=N\NC(=O)C1=CC(=CC=C1)S(=O)(=O)N2CCOCC2)/C3=C(C=CC(=C3)Cl)O
How it was run: as §1

[2] = compound: C1=CC(=CC=C1C2=NC3=C(N2)C=C(C=C3)C(=O)N)OC4=CC=C(C=C4)Cl
How it was run: as §1

[3] = compound: C1=CC2=C(C=CC(=C2)/C=C\3/C(=O)NC(=NCC4=CC=CS4)S3)N=C1
How it was run: as §1

[4] = compound: C1=CC2=NC=CN=C2C=C1/C=C/3\C(=O)NC(=O)S3
How it was run: as §1

[5] = compound: C1=CC=C(C=C1)C2=NC(=C(N2)C3=CC=NC=C3)C4=CC(=C(C=C4)Cl)O
How it was run: as §1

[6] = compound: C1=CC=C2C(=C1)C3=NNC4=CC=CC(=C43)C2=O
How it was run: as §1

[7] = compound: C1CCN(C1)C(=O)NC2=CC=CC(=C2)NC3=NC=C(C(=N3)NCCC4=CN=CN4)Br
How it was run: as §1

[8] = compound: C1CN(CCC1(CC2=CC=C(C=C2)Cl)N)C3=NC=NC4=C3C=CN4
How it was run: as §1

IRAK-1-4 Inhibitor I = compound: C1COCCN1CCN2C3=CC=CC=C3N=C2NC(=O)C4=CC(=CC=C4)[N+](=O)[O-] [IRAK-1-4 Inhibitor I]
How it was run: as §1

Measured: log2 fold change

AKAP8 (UniProt O43823)
UniProt O43823, sequence (O43823 whole entry, looked up): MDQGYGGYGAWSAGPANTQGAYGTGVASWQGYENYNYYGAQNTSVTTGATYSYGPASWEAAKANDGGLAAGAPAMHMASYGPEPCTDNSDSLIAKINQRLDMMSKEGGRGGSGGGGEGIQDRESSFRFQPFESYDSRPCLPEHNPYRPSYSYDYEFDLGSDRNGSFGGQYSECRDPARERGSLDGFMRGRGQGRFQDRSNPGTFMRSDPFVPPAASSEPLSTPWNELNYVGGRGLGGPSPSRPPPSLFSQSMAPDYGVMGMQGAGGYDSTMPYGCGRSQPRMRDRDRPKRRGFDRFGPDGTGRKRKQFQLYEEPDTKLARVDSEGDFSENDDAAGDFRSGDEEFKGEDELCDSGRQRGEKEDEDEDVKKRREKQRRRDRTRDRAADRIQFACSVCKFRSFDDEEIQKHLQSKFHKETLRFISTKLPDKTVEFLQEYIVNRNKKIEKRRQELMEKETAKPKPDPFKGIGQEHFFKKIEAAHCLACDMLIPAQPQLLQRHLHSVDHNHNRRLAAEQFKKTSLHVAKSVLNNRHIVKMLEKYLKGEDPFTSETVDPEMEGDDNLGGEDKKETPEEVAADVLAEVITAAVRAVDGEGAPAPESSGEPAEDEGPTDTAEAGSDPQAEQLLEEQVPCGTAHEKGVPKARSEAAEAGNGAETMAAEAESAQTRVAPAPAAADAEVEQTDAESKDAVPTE
inactive: erlotinib -0.015 | [1] 0.002 | [2] 0.038 | [3] -0.005 | [4] -0.04 | [5] 0.045 | [6] -0.047 | [7] 0.044 | [8] 0 | IRAK-1-4 Inhibitor I 0.089

ADAR isoform 4 (UniProt P55265)
inactive: erlotinib -0.029 | [1] -0.114 | [2] -0.06 | [3] -0.031 | [4] 0.002 | [5] 0.001 | [6] -0.029 | [7] 0.002 | [8] -0.017 | IRAK-1-4 Inhibitor I 0

ASCC2 (UniProt Q9H1I8)
inactive: erlotinib 0.04 | [1] -0.106 | [2] -0.077 | [3] 0.083 | [4] 0.029 | [5] -0.016 | [6] -0.048 | [7] -0.054 | [8] 0.037 | IRAK-1-4 Inhibitor I -0.042

AKAP11 (UniProt Q9UKA4)
active: [6] -0.361
inactive: erlotinib 0.114 | [1] 0.232 | [2] 0.037 | [3] 0.095 | [4] 0.016 | [5] 0.059 | [7] -0.064 | [8] 0.017 | IRAK-1-4 Inhibitor I -0.071

AIP (UniProt O00170)
UniProt O00170, sequence (O00170 whole entry, looked up): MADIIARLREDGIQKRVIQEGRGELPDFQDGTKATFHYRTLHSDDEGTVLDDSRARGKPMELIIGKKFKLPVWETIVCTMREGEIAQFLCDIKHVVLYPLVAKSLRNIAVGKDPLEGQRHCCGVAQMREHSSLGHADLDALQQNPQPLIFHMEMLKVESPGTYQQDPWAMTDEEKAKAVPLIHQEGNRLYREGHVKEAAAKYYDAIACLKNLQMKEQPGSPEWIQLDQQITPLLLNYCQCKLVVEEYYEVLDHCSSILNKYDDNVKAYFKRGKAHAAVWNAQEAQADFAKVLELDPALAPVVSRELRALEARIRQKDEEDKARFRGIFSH
inactive: erlotinib -0.006 | [1] -0.032 | [2] -0.015 | [3] -0.004 | [4] -0.012 | [5] 0.018 | [6] 0.026 | [7] -0.002 | [8] 0.016 | IRAK-1-4 Inhibitor I -0.012

ARGLU1 (UniProt Q9NWB6)
inactive: erlotinib -0.008 | [1] 0.069 | [2] -0.039 | [3] 0.009 | [4] -0.034 | [5] -0.057 | [6] -0.002 | [7] 0.003 | [8] -0.047 | IRAK-1-4 Inhibitor I 0.025

ARL8A (UniProt Q96BM9)
UniProt Q96BM9, sequence (Q96BM9 whole entry, looked up): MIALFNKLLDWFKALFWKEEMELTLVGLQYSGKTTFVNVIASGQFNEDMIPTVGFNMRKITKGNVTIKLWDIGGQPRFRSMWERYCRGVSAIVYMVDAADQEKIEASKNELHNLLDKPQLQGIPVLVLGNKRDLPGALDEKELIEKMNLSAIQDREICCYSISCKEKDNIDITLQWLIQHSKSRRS
inactive: erlotinib -0.223 | [1] -0.039 | [2] 0.176 | [3] 0.157 | [4] 0.036 | [5] 0 | [6] -0.041 | [7] 0.026 | [8] 0.028 | IRAK-1-4 Inhibitor I 0.091

ALDH2 (UniProt P05091)
inactive: erlotinib -0.048 | [1] 0.009 | [2] -0.062 | [3] 0.03 | [4] 0.042 | [5] -0.016 | [6] 0.175 | [7] 0.011 | [8] 0.023 | IRAK-1-4 Inhibitor I 0.003

AMD1 (UniProt P17707)
UniProt P17707, sequence (P17707 whole entry, looked up): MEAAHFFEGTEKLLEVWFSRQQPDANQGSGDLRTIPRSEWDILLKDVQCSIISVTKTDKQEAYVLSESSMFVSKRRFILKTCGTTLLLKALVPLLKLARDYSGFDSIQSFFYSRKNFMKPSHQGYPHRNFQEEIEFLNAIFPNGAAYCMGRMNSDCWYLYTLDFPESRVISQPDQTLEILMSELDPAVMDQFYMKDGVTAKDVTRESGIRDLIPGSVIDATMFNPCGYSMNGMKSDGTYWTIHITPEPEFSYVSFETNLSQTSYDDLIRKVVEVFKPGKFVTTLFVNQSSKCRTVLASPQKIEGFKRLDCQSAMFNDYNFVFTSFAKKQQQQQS
inactive: erlotinib 0.019 | [1] 0.011 | [2] -0.091 | [3] -0.075 | [4] 0.055 | [5] 0.061 | [6] 0.011 | [7] 0.114 | [8] -0.156 | IRAK-1-4 Inhibitor I -0.036

ARMC6 (UniProt Q6NXE6)
inactive: erlotinib 0.012 | [1] -0.026 | [2] -0.093 | [3] 0.022 | [4] 0.04 | [5] 0.006 | [6] -0.027 | [7] 0.021 | [8] -0.031 | IRAK-1-4 Inhibitor I -0.005

ANXA5 (UniProt P08758)
UniProt P08758, sequence (P08758 whole entry, looked up): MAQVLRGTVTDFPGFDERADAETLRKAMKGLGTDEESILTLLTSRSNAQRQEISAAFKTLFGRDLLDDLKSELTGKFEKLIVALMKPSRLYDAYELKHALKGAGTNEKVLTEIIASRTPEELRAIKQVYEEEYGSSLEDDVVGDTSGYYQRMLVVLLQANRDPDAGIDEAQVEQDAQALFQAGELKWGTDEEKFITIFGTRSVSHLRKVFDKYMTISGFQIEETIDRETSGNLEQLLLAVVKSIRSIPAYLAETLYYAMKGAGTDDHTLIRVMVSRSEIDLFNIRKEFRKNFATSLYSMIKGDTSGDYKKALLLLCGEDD
inactive: erlotinib -0.011 | [1] -0.001 | [2] -0.024 | [3] 0.014 | [4] -0.016 | [5] -0.023 | [6] 0.009 | [7] -0.003 | [8] -0.049 | IRAK-1-4 Inhibitor I -0.03

ABCA3 (UniProt Q99758)
UniProt Q99758, sequence (Q99758 whole entry, looked up): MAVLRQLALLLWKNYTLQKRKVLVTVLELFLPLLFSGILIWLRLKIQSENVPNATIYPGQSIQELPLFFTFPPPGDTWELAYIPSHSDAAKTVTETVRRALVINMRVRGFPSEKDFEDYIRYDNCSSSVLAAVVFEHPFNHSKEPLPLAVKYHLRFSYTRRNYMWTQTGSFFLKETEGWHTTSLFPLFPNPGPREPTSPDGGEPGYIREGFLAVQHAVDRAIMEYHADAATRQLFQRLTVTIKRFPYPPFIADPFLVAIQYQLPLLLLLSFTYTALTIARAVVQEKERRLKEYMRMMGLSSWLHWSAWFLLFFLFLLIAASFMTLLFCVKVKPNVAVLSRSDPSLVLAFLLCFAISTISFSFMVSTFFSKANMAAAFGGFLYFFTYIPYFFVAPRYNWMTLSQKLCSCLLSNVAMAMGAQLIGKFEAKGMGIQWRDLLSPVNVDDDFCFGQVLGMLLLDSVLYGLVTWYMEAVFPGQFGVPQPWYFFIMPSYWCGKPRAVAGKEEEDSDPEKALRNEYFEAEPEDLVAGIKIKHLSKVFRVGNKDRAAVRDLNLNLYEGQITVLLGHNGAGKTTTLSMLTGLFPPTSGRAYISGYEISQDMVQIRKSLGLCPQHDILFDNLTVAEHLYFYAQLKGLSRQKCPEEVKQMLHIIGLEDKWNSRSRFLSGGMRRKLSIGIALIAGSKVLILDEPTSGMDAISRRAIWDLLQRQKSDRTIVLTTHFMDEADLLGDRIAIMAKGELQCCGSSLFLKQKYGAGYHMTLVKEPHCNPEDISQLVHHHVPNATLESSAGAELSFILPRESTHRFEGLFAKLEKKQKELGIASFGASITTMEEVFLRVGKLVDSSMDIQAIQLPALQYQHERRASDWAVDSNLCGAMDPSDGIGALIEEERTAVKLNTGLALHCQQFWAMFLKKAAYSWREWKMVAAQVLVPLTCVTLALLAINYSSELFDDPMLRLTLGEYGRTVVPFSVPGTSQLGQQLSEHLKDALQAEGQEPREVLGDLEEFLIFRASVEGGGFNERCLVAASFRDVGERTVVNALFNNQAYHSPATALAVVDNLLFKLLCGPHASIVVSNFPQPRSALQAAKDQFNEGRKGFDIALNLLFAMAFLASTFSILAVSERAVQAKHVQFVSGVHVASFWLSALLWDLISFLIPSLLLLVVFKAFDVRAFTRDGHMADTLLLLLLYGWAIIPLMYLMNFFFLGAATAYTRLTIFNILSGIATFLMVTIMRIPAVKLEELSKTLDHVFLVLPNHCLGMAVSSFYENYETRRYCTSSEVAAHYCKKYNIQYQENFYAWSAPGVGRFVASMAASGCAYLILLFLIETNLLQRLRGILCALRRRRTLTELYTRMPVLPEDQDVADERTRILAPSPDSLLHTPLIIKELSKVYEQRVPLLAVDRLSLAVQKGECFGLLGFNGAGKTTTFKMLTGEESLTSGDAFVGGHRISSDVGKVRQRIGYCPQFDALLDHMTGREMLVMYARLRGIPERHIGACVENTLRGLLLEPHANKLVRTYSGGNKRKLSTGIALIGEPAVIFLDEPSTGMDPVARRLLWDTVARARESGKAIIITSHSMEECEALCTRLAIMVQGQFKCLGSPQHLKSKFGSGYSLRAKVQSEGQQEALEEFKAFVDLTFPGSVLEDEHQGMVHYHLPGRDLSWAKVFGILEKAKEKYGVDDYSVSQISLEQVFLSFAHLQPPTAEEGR
inactive: erlotinib -0.022 | [1] -0.028 | [2] -0.033 | [3] 0.036 | [4] -0.096 | [5] 0.037 | [6] 0.211 | [7] -0.118 | [8] 0 | IRAK-1-4 Inhibitor I 0.114

AIMP2 (UniProt Q13155)
UniProt Q13155, sequence (Q13155 whole entry, looked up): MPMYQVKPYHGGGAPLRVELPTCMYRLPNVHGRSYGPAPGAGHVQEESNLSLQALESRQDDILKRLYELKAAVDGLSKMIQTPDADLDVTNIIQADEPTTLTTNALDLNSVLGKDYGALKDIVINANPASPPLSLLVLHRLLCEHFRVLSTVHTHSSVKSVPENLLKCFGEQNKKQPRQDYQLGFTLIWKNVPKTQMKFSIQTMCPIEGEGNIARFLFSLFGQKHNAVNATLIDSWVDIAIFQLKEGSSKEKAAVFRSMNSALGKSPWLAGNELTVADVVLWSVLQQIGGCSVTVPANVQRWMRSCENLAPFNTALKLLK
inactive: erlotinib 0.021 | [1] 0.062 | [2] -0.01 | [3] 0.006 | [4] 0.002 | [5] -0.016 | [6] -0.001 | [7] 0.014 | [8] -0.036 | IRAK-1-4 Inhibitor I 0.008

ADD1 isoform 4 (UniProt P35611)
inactive: erlotinib -0.016 | [1] -0.059 | [2] 0.011 | [3] 0.089 | [4] -0.088 | [5] -0.081 | [6] -0.025 | [7] 0.028 | [8] -0.009 | IRAK-1-4 Inhibitor I 0.093

ACACA isoform 4 (UniProt Q13085)
inactive: erlotinib 0.024 | [1] 0.039 | [2] -0.029 | [3] -0.012 | [4] 0.011 | [5] 0.019 | [6] -0.047 | [7] 0.003 | [8] 0.024 | IRAK-1-4 Inhibitor I 0.005

AP1G2 (UniProt O75843)
inactive: erlotinib 0.052 | [1] 0.016 | [2] 0.068 | [3] -0.116 | [4] -0.07 | [5] 0 | [6] 0.001 | [7] -0.003 | [8] 0.034 | IRAK-1-4 Inhibitor I -0.007

ADRM1 (UniProt Q16186)
inactive: erlotinib 0.007 | [1] -0.006 | [2] 0.007 | [3] -0.026 | [4] -0.016 | [5] 0.018 | [6] -0.088 | [7] 0.012 | [8] 0.007 | IRAK-1-4 Inhibitor I 0.026

ALG13 (UniProt Q9NP73)
UniProt Q9NP73, sequence (Q9NP73 whole entry, looked up): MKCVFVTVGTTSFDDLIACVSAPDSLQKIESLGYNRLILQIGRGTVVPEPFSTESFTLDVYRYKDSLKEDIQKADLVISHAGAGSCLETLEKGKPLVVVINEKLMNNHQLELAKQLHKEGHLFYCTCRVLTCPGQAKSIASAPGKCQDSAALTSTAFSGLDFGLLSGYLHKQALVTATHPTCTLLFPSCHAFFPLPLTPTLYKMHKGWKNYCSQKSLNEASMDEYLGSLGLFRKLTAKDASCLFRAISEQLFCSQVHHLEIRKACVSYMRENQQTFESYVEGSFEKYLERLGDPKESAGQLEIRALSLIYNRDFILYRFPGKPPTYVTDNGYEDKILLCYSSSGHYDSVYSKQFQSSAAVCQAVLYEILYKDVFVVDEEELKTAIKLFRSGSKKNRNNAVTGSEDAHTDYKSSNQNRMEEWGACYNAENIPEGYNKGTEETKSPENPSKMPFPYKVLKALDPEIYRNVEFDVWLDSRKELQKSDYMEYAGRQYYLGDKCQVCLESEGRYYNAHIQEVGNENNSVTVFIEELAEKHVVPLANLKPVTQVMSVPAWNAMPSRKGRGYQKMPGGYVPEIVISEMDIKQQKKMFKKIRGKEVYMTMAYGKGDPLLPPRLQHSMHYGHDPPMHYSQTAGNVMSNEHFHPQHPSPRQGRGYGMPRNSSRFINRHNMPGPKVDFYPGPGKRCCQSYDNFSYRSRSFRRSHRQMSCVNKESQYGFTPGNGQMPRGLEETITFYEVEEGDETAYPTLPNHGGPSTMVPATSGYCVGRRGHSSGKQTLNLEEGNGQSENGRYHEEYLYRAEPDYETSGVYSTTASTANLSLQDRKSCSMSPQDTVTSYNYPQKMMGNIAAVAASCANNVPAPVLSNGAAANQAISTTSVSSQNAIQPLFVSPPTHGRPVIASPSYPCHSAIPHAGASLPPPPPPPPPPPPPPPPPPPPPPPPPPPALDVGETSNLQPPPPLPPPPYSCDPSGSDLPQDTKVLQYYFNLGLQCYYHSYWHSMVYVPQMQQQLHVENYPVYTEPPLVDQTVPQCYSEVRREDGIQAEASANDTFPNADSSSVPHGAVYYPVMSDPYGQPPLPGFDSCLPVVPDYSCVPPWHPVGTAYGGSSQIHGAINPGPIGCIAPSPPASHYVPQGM
inactive: erlotinib 0.022 | [1] -0.014 | [2] 0.049 | [3] -0.008 | [4] -0.048 | [5] 0.047 | [6] -0.032 | [7] -0.01 | [8] 0.083 | IRAK-1-4 Inhibitor I -0.02

ANAPC7 (UniProt Q9UJX3)
inactive: erlotinib -0.001 | [1] 0.006 | [2] 0.002 | [3] 0.024 | [4] -0.016 | [5] 0.003 | [6] 0.027 | [7] 0 | [8] -0.017 | IRAK-1-4 Inhibitor I 0.005

AK2 (UniProt P54819)
inactive: erlotinib -0.011 | [1] -0.052 | [2] 0.035 | [3] -0.002 | [4] 0.002 | [5] 0.016 | [6] 0.014 | [7] -0.008 | [8] -0.002 | IRAK-1-4 Inhibitor I 0.005

ADAMTS5 (UniProt Q9UNA0)
inactive: erlotinib 0.027 | [1] 0.004 | [2] 0.044 | [3] -0.05 | [4] -0.046 | [5] 0.049 | [6] -0.001 | [7] 0.058 | [8] 0.073 | IRAK-1-4 Inhibitor I 0.123

AKT1 (UniProt P31749)
inactive: erlotinib -0.008 | [1] 0.042 | [2] -0.004 | [3] 0.121 | [4] 0.019 | [5] 0.059 | [6] 0.018 | [7] -0.034 | [8] 0.03 | IRAK-1-4 Inhibitor I -0.005

ABL2 (UniProt P42684)
inactive: erlotinib -0.046 | [1] 0.068 | [2] 0.053 | [3] -0.014 | [4] -0.013 | [5] 0.045 | [6] -0.003 | [7] -0.065 | [8] -0.141 | IRAK-1-4 Inhibitor I -0.068

AGO4 (UniProt Q9HCK5)
inactive: erlotinib -0.038 | [1] -0.008 | [2] 0.031 | [3] -0.02 | [4] -0.031 | [5] 0.009 | [6] -0.015 | [7] 0.009 | [8] 0.016 | IRAK-1-4 Inhibitor I -0.009

ACACB (UniProt O00763)
inactive: erlotinib 0.042 | [1] 0.097 | [2] -0.025 | [3] 0.018 | [4] -0.02 | [5] -0.01 | [6] -0.008 | [7] -0.005 | [8] 0.015 | IRAK-1-4 Inhibitor I 0.025

ADK (UniProt P55263)
inactive: erlotinib 0.219 | [1] -0.024 | [2] -0.028 | [3] 0.132 | [4] -0.079 | [5] 0.047 | [6] 0.011 | [7] -0.049 | [8] 0.026 | IRAK-1-4 Inhibitor I 0.063

ABCD3 (UniProt P28288)
active: [1] 0.556
inactive: erlotinib -0.1 | [2] 0.217 | [3] -0.051 | [4] -0.055 | [5] -0.075 | [6] -0.031 | [7] -0.084 | [8] 0.044 | IRAK-1-4 Inhibitor I -0.003
